Molecules are shown by their SMILES. The panel holds about 83,000 compounds, 20% with a hit somewhere; the sample as a whole holds those more often.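 Single-concentration screen, 48 h exposure, 96-well plates. Endpoint: percent growth. Below 10 = active.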 Calls of active or inactive are those of the source.

One test has as its system HCC-2998 colon. Nature of the test: NCI-60 one-dose screen, 48 h (100 = growth as untreated, 0 = no growth, -100 = all killed). The conditions noted are these: 10 µM unless noted.
With `c1csc(-c2[nH]nc3c2CCc2ccccc2-3)c1`, the growth was 43.6% (inactive).
Regarding `C1=C(c2ccccc2)c2ccccc2C1`, the growth is 91% (inactive).
Still for that read-out and setting: then `O=[N+]([O-])c1ccc(C(Br)c2ccc([N+](=O)[O-])cc2)cc1`, with 90.4% (inactive).
In the case of `COc1cccc2c1C(=O)c1c(O)c3c(c(O)c1C2=O)C[C@@](O)(C(=O)CO)C[C@@H]3OC1CC(OC(C)=O)C(OC(C)=O)C(C)O1` (some centres undefined), the growth was -72% (active).
The same measure, in the same setting: then `OC(Cc1cc(CC(O)(C(F)(F)F)C(F)(F)F)nc(CC(O)(C(F)(F)F)C(F)(F)F)c1)(C(F)(F)F)C(F)(F)F`, with 23.9% (inactive); and `CCCCCCCCCCCCCCCCSC(=NCC)NCC`, with -64.9% (active); and `Cc1ccccc1NC(=O)Cc1csc2[n+]1C(=O)/C(=C/c1ccc([N+](=O)[O-])cc1)S2`, with 82.2% (inactive).
The same measure, in the same setting: then `CN(C)CCN(C)CC(C)(C)C(=O)/C=C/c1ccc(Cl)c(Cl)c1`, with -90.4% [100 µM] (active); and `CC(=O)C1Cc2ccccc2C1=O` (centres undefined), with 108% (inactive).
As for `Oc1c(Cl)cc(Cl)cc1C=NCC1CCC(CN=Cc2cc(Cl)cc(Cl)c2O)CC1` (centres undefined), the growth was 107% (inactive).
Still for that read-out and setting: then `Clc1ccc(-n2ncc3c(NCCCN4CCOCC4)ncnc32)cc1`, with 105% (inactive).
For `O=C1CSC(=S)N1Cc1cccnc1`, the growth is 126% (inactive).
Same read-out and setting: then `CCN(CC)CCNC(Cc1ccccc1)c1ccc(OCc2ccccc2)cc1` (centres undefined), with 45.4% (inactive); and `O=Nc1ccc2ccccc2c1O`, with 103% (inactive); and `CCOC(=O)/C(=C\c1ccc2ccccc2c1)P(=O)(OCC)OCC`, with 13.6% (inactive).
For `Cc1ccc2cccc(OC(=O)Nc3cccc(C(F)(F)F)c3)c2n1`, the growth was 87.6% (inactive).
For the compound `N#CC(I)CS(=O)(=O)c1ccccc1` (centres undefined), the growth was 107% (inactive).
On to `CC(C)(C)c1ccc(CCO)cc1`, for which the growth is 95.2% (inactive).
In the case of `CCCOS(=O)(=O)c1ccccc1`, the growth is 102% (inactive).
In the case of `CCC(C)(O)Cc1ccc(Cl)cc1` (centres undefined), the growth is 109% (inactive).
Turning to `CN(C)c1ccc(C(C#N)(c2ccccc2)c2ccc(N(C)C)cc2)cc1`, the growth was 51.2% (inactive).
With `O=[N+]([O-])CC(O)c1ccccc1` (centres undefined), the growth was 98.9% (inactive).
With `CCOC(=O)C1=NN(c2ccccc2)C(=O)/C1=C\N1C(=O)/C(=C/c2cccc(O)c2)SC1=S`, the growth was 99.8% (inactive).
Still for that read-out and setting: then `O=C(CCl)N1c2ccccc2Sc2c1ccc1ccccc21`, with 98.5% (inactive).
Same read-out and setting: then `CCc1oc2ccccc2c1C(=O)c1cc(Br)c(O)c(Br)c1`, with 85.9% (inactive).
On the same count and under the same terms, then `Cc1cc(C)c([I+]c2c(C)cc(C)cc2C)c(C)c1`, with -85.5% (active).
With `CC1(C)N=c2cc3c(cc2N1c1ccc(Cl)cc1)=Nc1ccccc1N3c1ccc(Cl)cc1`, the growth is 36.9% (inactive).
On the same count and under the same terms, then `O=C(Nc1ccc(Cl)c(Cl)c1)Nc1ccccc1O`, with 80.4% (inactive); and `O=C1/C(=C/c2ccccc2)CCC/C1=C\c1ccccc1`, with 81.4% (inactive).
The same measure, in the same setting: then `CN=C(N)N/N=C(\C)c1ccc2c(c1)Cc1ccccc1-2`, with -98.5% (active).
In the case of `CCCCCCCCc1cc(Cl)c(O)c(Cl)c1`, the growth was 112% (inactive).
On the same count and under the same terms, then `CC1(O)CCCCCC1`, with 98.8% (inactive); and `CCN1/C(=C/C(C)=C/c2sc3ccc4ccccc4c3[n+]2CC)Sc2ccc3ccccc3c21`, with -76.1% (active); and `CC(O)C(O)C(O)C(O)C(O)C(=O)NNc1ccccc1` (centres undefined), with 95.1% (inactive).
On the same count and under the same terms, then `Cc1nn(CCO)c(C)c1N=[N+]([O-])c1c(C)nn(CCO)c1C`, with 109% (inactive); and `CCCCN(CCCC)CCCCCCCCCCO`, with 103% (inactive).
The same measure, in the same setting: then `C/C(=N\NC(=S)N1CC2CCC(CC2)C1)c1ccccn1`, with 29.3% (inactive).

The next test deals with KM12 colon. The test is described as above. The conditions noted are these: 10 µM unless noted.
With `c1csc(-c2[nH]nc3c2CCc2ccccc2-3)c1`, the growth was 23.5% (inactive).
For the compound `C1=C(c2ccccc2)c2ccccc2C1`, the growth was 96.3% (inactive).
On the same count and under the same terms, then `O=[N+]([O-])c1ccc(C(Br)c2ccc([N+](=O)[O-])cc2)cc1`, with 60.3% (inactive); and `COc1cccc2c1C(=O)c1c(O)c3c(c(O)c1C2=O)C[C@@](O)(C(=O)CO)C[C@@H]3OC1CC(OC(C)=O)C(OC(C)=O)C(C)O1` (some centres undefined), with -39% (active); and `OC(Cc1cc(CC(O)(C(F)(F)F)C(F)(F)F)nc(CC(O)(C(F)(F)F)C(F)(F)F)c1)(C(F)(F)F)C(F)(F)F`, with 1.25% (active).
Turning to `CCCCCCCCCCCCCCCCSC(=NCC)NCC`, the growth was -30.7% (active).
As to `Cc1ccccc1NC(=O)Cc1csc2[n+]1C(=O)/C(=C/c1ccc([N+](=O)[O-])cc1)S2`, the growth is 98.4% (inactive).
As for `CN(C)CCN(C)CC(C)(C)C(=O)/C=C/c1ccc(Cl)c(Cl)c1`, the growth was -93.4% [100 µM] (active).
Regarding `CC(=O)C1Cc2ccccc2C1=O` (centres undefined), the growth is 102% (inactive).
Same read-out and setting: then `Oc1c(Cl)cc(Cl)cc1C=NCC1CCC(CN=Cc2cc(Cl)cc(Cl)c2O)CC1` (centres undefined), with 93.6% (inactive).
Same read-out and setting: then `Clc1ccc(-n2ncc3c(NCCCN4CCOCC4)ncnc32)cc1`, with 103% (inactive).
On the same count and under the same terms, then `O=C1CSC(=S)N1Cc1cccnc1`, with 7.96% (active).
As to `CCN(CC)CCNC(Cc1ccccc1)c1ccc(OCc2ccccc2)cc1` (centres undefined), the growth is 80.7% (inactive).
Consider `O=Nc1ccc2ccccc2c1O`, for which the growth is 79.3% (inactive).
The same measure, in the same setting: then `CCOC(=O)/C(=C\c1ccc2ccccc2c1)P(=O)(OCC)OCC`, with 39.2% (inactive); and `Cc1ccc2cccc(OC(=O)Nc3cccc(C(F)(F)F)c3)c2n1`, with 44.5% (inactive).
As for `N#CC(I)CS(=O)(=O)c1ccccc1` (centres undefined), the growth was 96.1% (inactive).
On the same count and under the same terms, then `CC(C)(C)c1ccc(CCO)cc1`, with 115% (inactive).
Still for that read-out and setting: then `CCCOS(=O)(=O)c1ccccc1`, with 103% (inactive); and `CCC(C)(O)Cc1ccc(Cl)cc1` (centres undefined), with 101% (inactive); and `CN(C)c1ccc(C(C#N)(c2ccccc2)c2ccc(N(C)C)cc2)cc1`, with 65.5% (inactive).
Same read-out and setting: then `O=[N+]([O-])CC(O)c1ccccc1` (centres undefined), with 97.4% (inactive); and `CCOC(=O)C1=NN(c2ccccc2)C(=O)/C1=C\N1C(=O)/C(=C/c2cccc(O)c2)SC1=S`, with 100% (inactive).
As to `O=C(CCl)N1c2ccccc2Sc2c1ccc1ccccc21`, the growth was 87.2% (inactive).
Regarding `CCc1oc2ccccc2c1C(=O)c1cc(Br)c(O)c(Br)c1`, the growth is 77.5% (inactive).
Turning to `Cc1cc(C)c([I+]c2c(C)cc(C)cc2C)c(C)c1`, the growth was -75.9% (active).
Still for that read-out and setting: then `CC1(C)N=c2cc3c(cc2N1c1ccc(Cl)cc1)=Nc1ccccc1N3c1ccc(Cl)cc1`, with 77% (inactive); and `O=C(Nc1ccc(Cl)c(Cl)c1)Nc1ccccc1O`, with 96.5% (inactive); and `O=C1/C(=C/c2ccccc2)CCC/C1=C\c1ccccc1`, with 10.1% (inactive).
Still for that read-out and setting: then `CN=C(N)N/N=C(\C)c1ccc2c(c1)Cc1ccccc1-2`, with -79% (active).
For the compound `CCCCCCCCc1cc(Cl)c(O)c(Cl)c1`, the growth is 101% (inactive).
With `CC1(O)CCCCCC1`, the growth is 106% (inactive).
Regarding `CCN1/C(=C/C(C)=C/c2sc3ccc4ccccc4c3[n+]2CC)Sc2ccc3ccccc3c21`, the growth is -93.6% (active).
On the same count and under the same terms, then `CC(O)C(O)C(O)C(O)C(O)C(=O)NNc1ccccc1` (centres undefined), with 85.7% (inactive); and `Cc1nn(CCO)c(C)c1N=[N+]([O-])c1c(C)nn(CCO)c1C`, with 81% (inactive); and `CCCCN(CCCC)CCCCCCCCCCO`, with 103% (inactive).
Still for that read-out and setting: then `C/C(=N\NC(=S)N1CC2CCC(CC2)C1)c1ccccn1`, with 9.58% (active).
